# Results from PubChem BioAssay.
# The source made the active and inactive calls.
# Assays:
# [1] = test system: Plasmodium falciparum Sir2 (PF13_0152, Sir2A); assay: Plasmodium falciparum Sir2A binding compounds – biochemical, small-molecule microarray, 635 nm fluorescence, primary screen (AID 1098); settings: fluorescence 635 nm, higher = more signal;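 further: score merges spot fluorescence intensity with its signal-to-noise ratio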
# [2] = probe aDKK1 binding to arrayed compounds – biochemical, biotinylated probe, 635/667 nm fluorescence, primary screen (AID 1099); settings: small-molecule microarray, higher = more signal;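 further: score merges 667nm spot fluorescence with signal to noise across triplicate slides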
# [3] = probe aCHRDL2 binding to arrayed compounds – biochemical, biotinylated probe, 635/667 nm fluorescence, primary screen (AID 1100); settings: small-molecule microarray, higher = more signal
# [4] = change in splice reporter luminescence, either direction, cell-based, HEK293, spliceosome inhibition project, primary screen (AID 1101); settings: HEK293 splicing luciferase reporter, 24 h, higher = more signal, called active from +8 up or from −8 down;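 further: HEK293 cells carrying a splicing-competent luciferase reporter gene; test concentration not given here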
# [5] = molecular target: Fibroblast growth factor 10 (Homo sapiens) (UniProt O15520); assay: compounds binding fibroblast growth factor 10 – biochemical, small-molecule microarray, 635 nm fluorescence, primary screen (AID 1102); settings: FGF10 binding, fluorescence 635 nm, higher = more signal
# [6] = test system: glycogen synthase kinase-3 (GSK3A per assay name; protocol says GSK3B); assay: compounds binding glycogen synthase kinase-3 – biochemical, small-molecule microarray, 635 nm fluorescence, GSK3A, primary screen (AID 1103); settings: fluorescence 635 nm, higher = more signal; further: the record names both GSK3A and GSK3B
# [7] = molecular target: Epidermal growth factor receptor (Homo sapiens) (UniProt P00533); assay: compounds binding epidermal growth factor receptor – biochemical, small-molecule microarray, 635 nm fluorescence, primary screen (AID 1104); settings: EGFR binding, higher = more signal;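 further: score merges 667 nm emission intensity with spot signal to noise over triplicate slides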
# [8] = molecular target: Follistatin-related protein 3 (Homo sapiens) (UniProt O95633); assay: compounds binding follistatin-related protein 3 – biochemical, small-molecule microarray, 635 nm fluorescence, primary screen (AID 1105); settings: FSTL3 binding, higher = more signal;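 further: score merges emission near 667 nm and signal to noise per printed spot across three slides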
# [9] = molecular target: Dickkopf-related protein 1 (Homo sapiens) (UniProt O94907); assay: small molecules binding DKK1 protein – biochemical, small-molecule microarray, 635 nm fluorescence scan, primary screen (AID 1106); settings: higher = more signal;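 further: score merges emission near 667 nm with signal to noise over three replicate slides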
# [10] = test system: Inhibin beta A chain (activin A); assay: small molecules binding activin A – biochemical, small-molecule microarray, 635 nm fluorescence scan, primary screen (AID 1107); settings: INHBA, higher = more signal;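 further: mouse activin A protein probed at 4.33 µg/mL on printed slides; score merges bound-protein fluorescence near 667 nm with spot signal-to-noise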
# [11] = test system: Human papillomavirus type 1a protein E7 (residues 44-93); assay: small molecules binding HPV E7 44-93 – biochemical, small-molecule microarray, residues 44-93, 635 nm fluorescence, primary screen (AID 1108); settings: fluorescence 635 nm, higher = more signal;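 further: E7 fragment applied at 1 µg/mL in TBST for 1 h at 4 C; score combines spot fluorescence with its signal to noise ratio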
# [12] = hepatitis C replication reporter changes, two-sided – Huh7 cells, luciferase reporter, HCV replication inhibitor project, primary screen (AID 1109); settings: Huh7 HCV replicon luciferase reporter, 48 h; higher = more signal;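 further: huh7 hepatoma cells harbouring a luciferase neomycin HCV replicon reporter; luciferase luminescence as measure of HCV replicon replication; test concentration not given here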
# [13] = molecular target: Left-right determination factor 2 (Homo sapiens) (UniProt O00292); assay: small molecules binding LEFTY2 protein – biochemical, small-molecule microarray, 635 nm fluorescence scan, primary screen (AID 1110); settings: higher = more signal
# [14] = molecular target: Calmodulin-1 (Homo sapiens) (UniProt P0DP23); assay: small molecules binding calmodulin-1 with EGTA – biochemical, small-molecule microarray, Cy5-labelled CALM1, profiling panel (AID 1111); settings: Cy5-CALM1 binding fluorescence, higher = more signal;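 further: labelled calmodulin applied in Tris saline Tween buffer holding calcium plus EGTA and DTT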
# [15] = molecular target: Calmodulin-1 (Homo sapiens) (UniProt P0DP23); assay: small molecules binding Ca-loaded calmodulin-1 – biochemical, small-molecule microarray, Cy5-labelled CALM1, plus calcium, artefact control for SMM control-protein annotation, profiling panel (AID 1112); settings: Cy5-CALM1 binding fluorescence, higher = more signal;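 further: score merges spot fluorescence with signal to noise from triplicate slides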
# [16] = probe aWnt5a binding to arrayed compounds – biochemical, biotinylated probe, 635/667 nm fluorescence, primary screen (AID 1113); settings: small-molecule microarray, higher = more signal;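 further: score merges 667 nm fluorescence intensity with signal-to-noise per printed feature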
# [17] = probe aShh binding to arrayed compounds – biochemical, biotinylated probe, 635/667 nm fluorescence, primary screen (AID 1114); settings: small-molecule microarray, higher = more signal;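 further: probe is biotin-labelled aShh protein from a stem cell growth factor screen; measures binding of labelled protein to compounds printed on the slide; score merges feature fluorescence at 667 nm with signal-to-noise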
# [18] = probe aNog binding to arrayed compounds – biochemical, biotinylated probe, 635/667 nm fluorescence, primary screen (AID 1115); settings: small-molecule microarray, higher = more signal;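 further: probe is biotinylated aNog protein used at 0.15 µg/mL for 1 h at 4 C; z-score combines 667 nm fluorescence of each spot with its signal to noise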
# [19] = molecular target: Torsin-1A-interacting protein 1 (Homo sapiens) (UniProt Q5JTV8); assay: compound microarray binding of lysate hLAP1 – cell lysate, small-molecule microarray, COS7 lysate, 635/667 nm fluorescence, primary screen (AID 1116); settings: 635 nm fluorescence, higher = more signal
# [20] = molecular target: Alpha-bungarotoxin (Bungarus multicinctus) (UniProt P60615); assay: compounds binding labelled alpha-BTX control protein – biochemical, small-molecule microarray, Alexa647 label, 635/667 nm fluorescence, artefact control for SMM control protein annotation, profiling panel (AID 1117); settings: alpha-BTX-A647 binding fluorescence, higher = more signal
# Chain of Alpha-bungarotoxin (Bungarus multicinctus) (P60615 whole entry, looked up): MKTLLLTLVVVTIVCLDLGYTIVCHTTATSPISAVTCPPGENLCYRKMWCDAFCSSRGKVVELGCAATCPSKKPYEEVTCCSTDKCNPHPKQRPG
# Chain of Dickkopf-related protein 1 (Homo sapiens) (O94907 whole entry, looked up): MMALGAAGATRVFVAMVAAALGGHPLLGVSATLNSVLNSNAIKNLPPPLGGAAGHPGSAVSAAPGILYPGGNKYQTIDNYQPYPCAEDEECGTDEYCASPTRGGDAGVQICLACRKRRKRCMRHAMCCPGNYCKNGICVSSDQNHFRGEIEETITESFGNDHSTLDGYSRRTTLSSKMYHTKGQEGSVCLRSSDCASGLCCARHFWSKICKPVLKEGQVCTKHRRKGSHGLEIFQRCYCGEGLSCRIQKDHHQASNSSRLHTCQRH
# Chain of Fibroblast growth factor 10 (Homo sapiens) (O15520 whole entry, looked up): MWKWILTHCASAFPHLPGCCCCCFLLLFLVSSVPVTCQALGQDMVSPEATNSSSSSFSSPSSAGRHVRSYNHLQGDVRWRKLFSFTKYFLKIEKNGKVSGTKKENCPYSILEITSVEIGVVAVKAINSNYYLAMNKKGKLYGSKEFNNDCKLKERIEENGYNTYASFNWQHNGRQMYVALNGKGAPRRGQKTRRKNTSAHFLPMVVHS
# Chain of Left-right determination factor 2 (Homo sapiens) (O00292 whole entry, looked up): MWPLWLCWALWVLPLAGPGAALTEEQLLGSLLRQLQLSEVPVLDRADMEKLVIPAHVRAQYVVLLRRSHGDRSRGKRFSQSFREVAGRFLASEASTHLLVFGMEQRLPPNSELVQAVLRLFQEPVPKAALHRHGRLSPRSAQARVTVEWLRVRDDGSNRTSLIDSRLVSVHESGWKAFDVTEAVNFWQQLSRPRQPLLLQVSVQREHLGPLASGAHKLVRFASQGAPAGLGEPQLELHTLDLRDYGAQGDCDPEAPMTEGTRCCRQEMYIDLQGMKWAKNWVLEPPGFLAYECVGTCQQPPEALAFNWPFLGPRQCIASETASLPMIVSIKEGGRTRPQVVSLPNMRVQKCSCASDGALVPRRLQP
# Chain of Follistatin-related protein 3 (Homo sapiens) (O95633 whole entry, looked up): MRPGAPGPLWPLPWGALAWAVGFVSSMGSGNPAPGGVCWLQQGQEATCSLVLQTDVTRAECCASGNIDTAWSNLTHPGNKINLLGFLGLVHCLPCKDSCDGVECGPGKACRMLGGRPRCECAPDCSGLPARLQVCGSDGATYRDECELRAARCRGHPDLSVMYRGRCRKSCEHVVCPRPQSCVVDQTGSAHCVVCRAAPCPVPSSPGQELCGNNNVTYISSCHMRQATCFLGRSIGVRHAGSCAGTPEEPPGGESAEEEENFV
# Chain of Torsin-1A-interacting protein 1 (Homo sapiens) (Q5JTV8 whole entry, looked up): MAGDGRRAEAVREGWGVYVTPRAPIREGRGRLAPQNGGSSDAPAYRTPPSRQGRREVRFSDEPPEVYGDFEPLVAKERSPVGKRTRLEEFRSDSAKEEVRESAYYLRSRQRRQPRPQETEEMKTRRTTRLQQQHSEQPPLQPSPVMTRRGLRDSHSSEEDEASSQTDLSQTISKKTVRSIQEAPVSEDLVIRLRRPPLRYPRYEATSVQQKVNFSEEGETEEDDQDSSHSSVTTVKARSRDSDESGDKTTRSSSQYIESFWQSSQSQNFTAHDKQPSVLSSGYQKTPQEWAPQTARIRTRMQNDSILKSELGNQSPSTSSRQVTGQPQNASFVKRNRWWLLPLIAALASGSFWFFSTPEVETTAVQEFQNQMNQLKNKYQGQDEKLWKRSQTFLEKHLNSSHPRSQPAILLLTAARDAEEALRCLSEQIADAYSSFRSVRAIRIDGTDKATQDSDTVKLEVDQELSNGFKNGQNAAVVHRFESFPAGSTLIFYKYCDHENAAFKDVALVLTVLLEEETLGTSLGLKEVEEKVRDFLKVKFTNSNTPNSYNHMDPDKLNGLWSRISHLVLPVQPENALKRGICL
# Chain of Epidermal growth factor receptor (Homo sapiens) (P00533 whole entry, looked up): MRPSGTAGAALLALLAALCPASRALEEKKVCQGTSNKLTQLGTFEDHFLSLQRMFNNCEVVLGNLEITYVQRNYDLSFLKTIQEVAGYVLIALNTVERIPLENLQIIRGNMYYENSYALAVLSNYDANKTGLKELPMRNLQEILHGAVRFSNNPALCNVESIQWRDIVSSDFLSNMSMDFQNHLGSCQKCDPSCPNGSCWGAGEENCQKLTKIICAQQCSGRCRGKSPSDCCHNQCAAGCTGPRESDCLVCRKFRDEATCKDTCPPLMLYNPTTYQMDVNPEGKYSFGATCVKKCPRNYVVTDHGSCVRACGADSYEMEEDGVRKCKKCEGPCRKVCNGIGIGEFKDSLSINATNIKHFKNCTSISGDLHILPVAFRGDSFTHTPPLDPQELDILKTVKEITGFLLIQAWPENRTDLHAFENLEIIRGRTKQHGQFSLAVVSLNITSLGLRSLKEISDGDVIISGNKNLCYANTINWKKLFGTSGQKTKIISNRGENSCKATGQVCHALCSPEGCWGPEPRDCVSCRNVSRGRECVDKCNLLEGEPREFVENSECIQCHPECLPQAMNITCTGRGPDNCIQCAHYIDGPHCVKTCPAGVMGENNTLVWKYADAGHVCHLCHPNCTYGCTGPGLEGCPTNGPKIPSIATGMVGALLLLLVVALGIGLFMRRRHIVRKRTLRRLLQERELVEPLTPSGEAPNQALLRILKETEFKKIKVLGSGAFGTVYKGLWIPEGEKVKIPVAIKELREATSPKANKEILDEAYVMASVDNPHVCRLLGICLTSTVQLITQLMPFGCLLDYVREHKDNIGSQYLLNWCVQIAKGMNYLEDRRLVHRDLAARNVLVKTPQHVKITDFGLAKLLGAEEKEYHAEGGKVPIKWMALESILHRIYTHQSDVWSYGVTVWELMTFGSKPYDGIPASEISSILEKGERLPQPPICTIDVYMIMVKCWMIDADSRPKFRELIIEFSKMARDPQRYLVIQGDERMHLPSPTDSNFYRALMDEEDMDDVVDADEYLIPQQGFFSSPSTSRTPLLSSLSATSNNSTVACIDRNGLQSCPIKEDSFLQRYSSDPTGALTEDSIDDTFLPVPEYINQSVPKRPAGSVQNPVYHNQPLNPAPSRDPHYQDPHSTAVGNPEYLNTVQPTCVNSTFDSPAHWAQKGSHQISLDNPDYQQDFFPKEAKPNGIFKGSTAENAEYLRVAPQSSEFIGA
Structure (SMILES),composite z-score [1],composite z-score [2],composite z-score [3],z-score [4],composite z-score [5],composite z-score [6],composite z-score [7],composite z-score [8],composite z-score [9],composite z-score [10],composite z-score [11],z-score [12],composite z-score [13],composite z-score [14],composite z-score [15],composite z-score [16],composite z-score [17],composite z-score [18],composite z-score [19],composite z-score [20]
Cc1ccc(S(=O)(=O)N[C@H]2COC(=O)CC=C[C@@H](C)COC(=O)CC=C[C@@H]2C)cc1,0.549,-0.789,-1.26,0.597 (inactive),0.813,0.448,0.823,1.4,2.04,1.36,-0.572,0.391,0.449,-0.606,-1.24,-0.12,-0.153,-0.222,0.163,-0.361
O=C(NN=C1C[C@@H](O)[C@@H](O)[C@@H]2[C@@H]3C(=O)N(C4CCCCC4)C(=O)[C@@H]3CC[C@H]12)OCc1ccccc1,0.0222,0.691,1.07,-0.177 (inactive),0.836,0.0816,0.554,-0.483,-0.504,-0.0726,-0.342,-2.03,0.393,-0.202,0.454,-0.0051,-0.542,0.0014,0.26,0.273
COC(=O)[C@@H]1CC[C@H](C)[C@@H](c2ccc(C)cc2)N1C(=O)c1ccc(C=NO[C@@H](C)c2cn([C@H](CO)Cc3ccccc3)nn2)cc1,1.03,-0.0212,-0.925,-0.746 (inactive),1.09,1.16,0.797,1.17,1.22,-0.116,1.3,-2.25,0.785,-0.0062,-0.388,0.116,-0.0146,-0.0554,0.641,0.51
COC(=O)CC=C[C@@H](C)[C@@H](C=NO[C@H](C)c1cn([C@H](CO)Cc2ccccc2)nn1)NS(=O)(=O)c1ccc(C)cc1,0.182,0.0644,-0.0281,0.0956 (inactive),0.532,0.0796,0.264,0.226,0.0568,-0.119,0.37,-1.35,0.483,0.333,-0.215,-0.152,0.178,-0.0196,1.42,1.56
C[C@H]1Cc2c(COc3ccccc3)nc3c(c2CO1)CN(CCOc1ccccc1)CC3,0.654,-0.133,-0.496,-0.34 (inactive),1.03,1.15,0.5,1.29,0.538,0.298,1.14,-0.228,0.635,0.625,-0.255,-0.172,0.0144,-0.502,0.647,0.161
